# Hits are enriched below; roughly 19% of the tested compounds scored in any of these assays.
# TGFb SMAD3 inh: blocks TGF-b signaling. 1.2% of 410,000 active. Potency, µM (series often up to 46.1 µM), for the others: at the highest dose activity, negative = inhibition, actives largely listed as inhibitors. HepG2 CAGA-GFP TGF-b/SMAD3 reporter, GFP fluorescence, 18 h; TGF-beta stimulated, 500 pg/mL final; further: potency means the concentration at half of the fitted maximal effect; on the % scale 0 is the no-effect control and ±100 the full control effect; nearly all actives have a fitted effect of over 65% in size
#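 HEPG2 CAGA-GFP reporter cells (1000/well, DMEM with 1% FBS) received compounds, then recombinant TGF-beta at 500 pg/mL final for 18 hours at 37 degrees C. Per-cell GFP summed per well was normalised to unstimulated and stimulated DMSO controls before curve fitting.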
# IL-1B inflam inh: inhibitors of inflammasome signaling (IL-1 beta secretion); 4.7% of 360,000 active; AID 743279; THP-1 LPS/ATP IL-1B secretion, AlphaLISA, 16 h; active compounds read low; activity change, % at 57.5 µM; in the data active means activity change below about -50%; inconclusive means mostly about -30% to -49%; further: on the % scale 0 is the no-effect control and ±100 the full control effect
#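 THP-1 cells pretreated 1 hr with compounds (up to 57.5 uM final), then stimulated with LPS (250 ng/mL final) plus ATP (1.25 mM final); secreted IL-1B measured by AlphaLISA after 16 hr, decreased signal indicating inhibition.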
# DT40 TDP1 CPT: DT40-hTDP1 cell growth loss with CPT; chicken DT40 Tdp1-/-;hTDP1 cells + 20 nM CPT, ATP luminescence, 48 h; Potency, µM (series often up to 46.2 µM), without a hit: top-dose activity change, negative = growth inhibition, actives largely listed as inhibitors; 12% of 420,000 active; AID 686979; further: potency means the concentration at half of the fitted maximal effect; on the % scale 0 is the no-effect control and ±100 the full control effect; nearly all actives have a fitted effect of over 55% in size
#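 Chicken DT40 Tdp1-/- cells stably complemented with human TDP1 were seeded at 400 cells/well in medium containing 20 nM camptothecin, exposed to pin-transferred compounds, and grown at 37 °C for at least 48 hr. Viability was read as ATP luminescence.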
# HepG2 viability: kills HepG2 cells in TGF-b inhibitor counter-screen; HepG2 CAGA-GFP viability, ATP luminescence, 18 h; Potency, µM (top dose mostly 46.1 µM), without a hit: top-dose activity change, negative = cytotoxicity, actives largely listed as cytotoxic; 0.76% of 410,000 active; AID 588856; further: potency means the concentration at half of the fitted maximal effect
#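 CellTiter-Glo luminescence gave cytotoxicity after 18 hours at 37 degrees C. The cells were HepG2 CAGA-GFP in 1% FBS DMEM, stimulated with 500 pg/mL TGF-beta after compound addition. %Activity was normalised to no-cell wells (complete cell-killing) and DMSO (no toxicity), and curves were fitted and classified.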
# ASM inhibitor: inhibitors of human secretory acid sphingomyelinase | 0.006% of 340,000 active | P17405 | placental ASM, HMU-PC fluorogenic substrate, 60 min | Potency, µM (top dose mostly 57.5 µM), without a hit: at the top dose activity change, negative = inhibition, hits mostly inhibitors; further: potency means the concentration at half of the fitted maximal effect
# Target sequence (P17405 47-631 limits assumed): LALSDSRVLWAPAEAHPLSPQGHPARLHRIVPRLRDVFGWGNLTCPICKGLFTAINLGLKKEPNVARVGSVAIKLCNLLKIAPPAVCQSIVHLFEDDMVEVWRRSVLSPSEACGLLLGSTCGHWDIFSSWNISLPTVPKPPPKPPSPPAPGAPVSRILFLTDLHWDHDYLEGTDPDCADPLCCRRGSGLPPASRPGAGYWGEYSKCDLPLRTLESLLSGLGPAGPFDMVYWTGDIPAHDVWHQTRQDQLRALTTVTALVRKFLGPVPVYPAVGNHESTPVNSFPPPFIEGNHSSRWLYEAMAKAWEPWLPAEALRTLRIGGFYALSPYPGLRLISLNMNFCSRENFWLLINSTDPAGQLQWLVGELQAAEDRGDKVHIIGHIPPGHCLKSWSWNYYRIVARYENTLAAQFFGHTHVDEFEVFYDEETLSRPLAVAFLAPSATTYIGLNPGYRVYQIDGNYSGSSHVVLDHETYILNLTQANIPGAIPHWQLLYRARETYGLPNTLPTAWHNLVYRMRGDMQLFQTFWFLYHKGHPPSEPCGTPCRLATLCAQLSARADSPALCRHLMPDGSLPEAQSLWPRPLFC
#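 HMU-PC0 cleavage (9 uM final) by human placental ASM, 60 min at 37 °C following 10 min compound exposure at RT; stopped at pH 10, fluorescence Ex 386/Em 447 nm.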
# TDP1 cell noCPT: qHTS for Inhibitors of human tyrosyl-DNA phosphodiesterase 1 (TDP1): qHTS in cells in absence of CPT; DT40 Tdp1-/- hTDP1 cells, no CPT, ATP luminescence, 48 h; Potency, µM (doses to about 46.2 µM), for the others: top-dose activity change, negative = growth inhibition, hits mostly inhibitors; 15% of 420,000 active; further: potency means the concentration at half of the fitted maximal effect; on the % scale 0 is the no-effect control and ±100 the full control effect; nearly all actives have a fitted effect of over 55% in size
#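 A cellular qHTS used chicken DT40 cells lacking endogenous Tdp1 but carrying stably transfected human TDP1. Compounds were applied without camptothecin, and cell growth kinetics were judged by ATP-dependent luminescence after ≥48 hr.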
# The depositor's hits bear a star; i = inactive; ? = inconclusive; · = no result shown; [ ] = remark or other dose. Unless noted, the call rests on the fitted dose curve; in most records, active means well fitted curve in the direction sought with a large enough effect; inconclusive means small, poorly fitted or top-dose-only effect, or another doubt; inactive means no such curve, though single readings can be large; an effect the other way counts as inactive or inconclusive.
SMILES,TGFb SMAD3 inh,IL-1B inflam inh,DT40 TDP1 CPT,HepG2 viability,ASM inhibitor,TDP1 cell noCPT
Cc1cccc(-c2noc(CN(C(=O)COc3ccc(C(C)C)cc3)C(C)C)n2)c1,?,·,?,-34%,·,16µM*
CN(C)CCCC1Sc2ccccc2Sc2ccccc21 (configuration not stated),?,-66*,?,-41%,-1%,?
CSc1nnc(Cn2c(=O)sc3ccccc32)n1-c1ccccc1,-26%,24,21µM*,-41%,2%,21µM*
COc1cccc(CNC(=O)CCn2cccn2)c1,31%,·,9%,1%,·,1%
Cc1ccn(CC(C)C(=O)O)n1 (configuration not stated),-14%,0,19%,-3%,3%,3%
CNC(=O)CN(Cc1ccccc1)S(=O)(=O)c1ccccc1,7%,-7,5%,5%,2%,0%
CCCOc1ccccc1C(=O)Nc1nc2c(s1)CCCC2,0%,·,21µM*,-20%,·,18µM*
COCCN(CC(=O)Nc1ccccc1C(F)(F)F)C(=O)/C=C/c1ccc2ccccc2n1,-26%,19,-26%,-22%,2%,?
Cc1cccc(OCCCC(=O)NC(C)C)c1,?,-1,-6%,-100%,2%,23µM*
CCCn1c(O)c(N=NC(=O)CNC(=O)c2ccncc2)c2ccccc21,-8%,9,-21%,-14%,-3%,15%
CCOc1ccc2oc(C(=O)Nc3ccc(C)cn3)c(C)c2c1,2%,29,?,-2%,·,18µM*
Cc1ccc(OCc2nc3ccccc3n2C(C)C(=O)Nc2c(C)cccc2C)cc1 (configuration not stated),·,-21,?,·,·,18µM*
Cc1nccn1Cc1ccccc1,0%,-17,9%,-2%,6%,-2%
Cc1c(C)c2c(c(C)c1OC(=O)CCC(=O)O)CC[C@@](C)(CCC[C@H](C)CCC[C@H](C)CCCC(C)C)O2,·,·,1%,·,·,?
Cc1noc(/C=C/N(C)C)c1S(=O)(=O)N1CCCC(C(=O)NCCC2=CCCCC2)C1 (configuration not stated),-11%,-28,21µM*,-21%,5%,16µM*
COc1ccccc1CCCNC(=O)C1CCC(=O)N(CCc2ccc(Cl)cc2)C1 (configuration not stated),-16%,-51*,18µM*,-48%,5%,23µM*
Cc1ccc(Nc2nc(NCC3CC3)nc3ccsc23)c(C)c1,?,?,3.7µM*,-14%,·,5.8µM*
COc1cccc(/C=C/C(=O)N2CCN(S(=O)(=O)c3ccccc3)CC2)c1,14%,-24,?,-1%,·,21µM*
CCOC(=O)c1c(C)[nH]c(C)c1S(=O)(=O)N(C)CC(=O)Nc1cccc(C)n1,-8%,21,-1%,-14%,-2%,5%
CC1(C)CC(=O)C2=C(C1)c1c(ccc3ccccc13)NC2c1ccc(C(=O)O)cc1 (configuration not stated),0%,23,38%,-1%,i,6%
COc1ccc(CC(=O)Nc2cccc(-c3nnc(-c4ccco4)o3)c2)cc1,27%,-20,7.3µM*,-18%,-8%,7.3µM*
COc1ccc(CNC(=O)CN2C(=O)CCn3nc(-c4ccccc4)cc32)c(OC)c1,?,·,-19%,1%,·,-26%
O=C(c1cccc(NS(=O)(=O)c2ccccc2)c1)N1CCN(c2ccccc2)CC1,2%,45,-4%,-8%,2%,?
COc1ccc(C(=O)Nc2nc3ccccc3[nH]2)cc1,10%,-1,16µM*,-124%,-4%,23µM*
CCN(CC(=O)Nc1ccc(NC(C)=O)cc1)C(=O)c1ccc(COc2ccc(C(C)(C)C)cc2)cc1,?,-51*,?,-33%,-19%,23µM*
SMILES,TGFb SMAD3 inh,IL-1B inflam inh,DT40 TDP1 CPT,HepG2 viability,ASM inhibitor,TDP1 cell noCPT
NNC(=O)c1ccc(C(=O)N(c2ccccc2)c2ccccc2)cc1,-3%,·,?,-40%,·,?
CC(=O)Nc1ccc(NC(=O)C2CCCN2S(=O)(=O)c2ccc3c(c2)CCCC(=O)N3)cc1 (configuration not stated),12%,·,-12%,2%,·,-1%
COc1ccc(/C=C/C(=O)Nc2ccc3nc(N4CCC(C)CC4)cc(C)c3c2)cc1OC,-29%,·,4.1µM*,-20%,·,4.6µM*
COc1ccc(C2C(C(=O)Nc3ccccc3OC)=C(C)Nc3c(C(=O)Nc4ccccc4)cnn32)c(OC)c1 (configuration not stated),-25%,·,21µM*,-10%,·,?
N/C(=N\OC(=O)c1cc(-c2ccccc2)nc2ccccc12)c1ccccn1,5%,-26,13µM*,-1%,-9%,12µM*
O=C(CC1CCCCC1)Nc1ccccc1-c1ccccc1,-7%,-4,?,-23%,-2%,21µM*
O=C(Nc1cc(Sc2nc3ccccc3s2)cc([N+](=O)[O-])c1)c1ccccc1,?,19,?,-2%,-22%,16µM*
CCOC(=O)C1CCCCN1C(=O)c1ccc(-n2cc(NC(=O)c3cccnc3)cn2)cc1 (configuration not stated),·,·,9%[9.04 µM],·,·,?
Nc1cc([N+](=O)[O-])ccc1Nc1ccccc1,-7%,-103*,15µM*,-25%,-7%,6.5µM*
Cc1ccc(OCc2nc(C#N)c(N3CCCCC3)o2)cc1,0%,?,7%,-11%,5%,-3%
O=S(=O)(c1cccc(F)c1)N1CCC(Oc2ccc(-n3cnnn3)cc2)CC1,0%,·,16µM*,1%,·,15µM*
O=C(CSc1ccccn1)Nc1cccc([N+](=O)[O-])c1,?,35,1%,18%,-2%,?
O=C(N[C@H]1C/C=C\C[C@@H](CC(=O)N(CCO)Cc2ccccc2)C(=O)N2CCC[C@H]2COC1=O)OCC1c2ccccc2-c2ccccc21,12%,33,13µM*,13%,-5%,18µM*

# Assay outcomes as filed in PubChem BioAssay.
